High-throughput results: PubChem, Broad Institute
A selection: hits, their analogues and other compounds. The true share with any hit is near 3.4%.
HIV Env fusion = inhibitors of HIV Env-mediated cell fusion; HeLa-JRFL Env/CEM21 cell fusion, luciferase; inhibition, % at 12.3 µM; 360,000 compounds, 1.1% hits; AID 651610;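 active means mean replicate inhibition score of at least 50 and every replicate individually at or above 50; inconclusive means only one of the two criteria met; inactive means mean below 50 and not all replicates reaching 50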;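 further: 0% = plate neutral controls and 100% = maraviroc near 300 nM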
MITF TRPM1 HTS = activators of MITF-driven TRPM1 promoter activity in SK-MEL-5 cells | 300,000 compounds, 0.75% hits | SK-MEL-5 TRPM1-promoter luciferase, 24 h; % of positive control, neutral wells = 0 | activation, % at 12.5 µM | AID 588334;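 active means mean activation of at least 80% with every replicate also reaching 80%; inconclusive means mean reaches 80% but some replicate falls short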;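 further: 0% = neutral control wells and 100% = parthenolide positive control wells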
Wnt bcat act = activators of Wnt/beta-catenin signaling. Wnt/beta-catenin reporter cell assay, activator, plate reader. activation, % at 9.35 µM. 300,000 compounds, 1.2% hits; in the data active means activation above about 30%, passing the limit was not always enough; inconclusive means no clear call, values can overlap the other calls;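 further: 0% = neutral control wells and 100% = positive control wells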
esBAF inh = SWI/SNF esBAF complex inhibition. mouse ES cells, Bmi1-luciferase knock-in reporter, 24 h; 100% = twice the neutral-well signal. reporter increase, % at 12.5 µM. 350,000 compounds, 2% hits. AID 602393; in the data active means activation above about 40%; inconclusive means no clear call, values can overlap the other calls;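 further: 0% = median of the plate's neutral control wells and 100% = double that signal; a rise in the Bmi1 reporter signal indicates esBAF inhibition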
miR-122 sensor = miR-122 inhibition in Huh7 cells; Huh7 miR-122 Renilla luciferase sensor, 48 h; neutral wells = 0, positive control = 100; activation (reporter increase), % at 12.5 µM; 340,000 compounds, 0.3% hits;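 active means mean replicate activation score at least 90 and every replicate individually at or above 90; inconclusive means only one of the two criteria met; inactive means neither criterion met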;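 further: higher luciferase means less miR-122 activity so hits act as miR-122 inhibitors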
Numbers without * were called inactive; ? = inconclusive; / = no result shown; [ ] = remark or other dose.

SMILES	HIV Env fusion	MITF TRPM1 HTS	Wnt bcat act	esBAF inh	miR-122 sensor
Cc1nn(CC(=O)Nc2ccccn2)c(=O)c2ccccc12	-44	8	-4	-4	1
O=C(Nc1nc(-c2ccc3c(c2)OCO3)cs1)C1COc2ccccc2O1 (stereo unspecified)	4	/	-3	-8	-3
CC1CCN(C(=S)c2ccc(O)cc2)CC1	-33	15	/	-1	248*
CCN1[C@@H]2Cn3c(ccc(-c4ccccc4OC)c3=O)[C@H]1[C@@H](C(=O)N1CCOCC1)[C@@H]2CO	/	/	/	1	2[16.7 µM]
CCc1ccc(NC(=O)Nc2ccc3c(c2)CCC3)cc1	-97	51	10	53*	-6
Cc1ccc(C(=O)Nc2ccccc2C(=O)O)cc1S(=O)(=O)NC1CCCCC1	2	4	-1	-7	72
Cc1noc(C)c1NC(=O)Nc1ccc2c(c1)CC(=O)N([C@H](C)CO)C[C@H](C)[C@H](CN(C)S(=O)(=O)c1ccc(Cl)cc1)O2	10[16.7 µM]	/	/	3	2[16.7 µM]
O=C(O)c1cccc(-c2csc(C(O)c3ccccc3)n2)c1 (stereo unspecified)	-11	/	35*	43*	-1
Cc1nc2ccc(NC(=O)c3ccco3)cc2s1	-23	91*	?	/	/
C[C@@H]1CCCCO[C@H](CN(C)Cc2ccncc2)[C@H](C)CN([C@H](C)CO)C(=O)c2cc(NC(=O)Nc3ccc(F)cc3)ccc2O1	5[16.7 µM]	/	/	1	-13[16.7 µM]
CC(C)NC(=O)N(C)C[C@@H]1OCCCC[C@@H](C)Oc2ccc(NS(=O)(=O)c3ccc(Cl)cc3)cc2C(=O)N([C@@H](C)CO)C[C@H]1C	-52[16.7 µM]	/	/	4	-7[16.7 µM]
O=C1/C(=C\c2ccc(Br)o2)Cc2ccccc21	-42	12	41*	6	45
CCN(CC)c1ccc(/C=C2\SC(N)=NC2=O)cc1	-7	32	0	49*	-1
C=C(C)C1CC=C(C)/C(=N/NC(=O)c2cccs2)C1 (stereo unspecified)	-35	98*	27	43*	0
Cc1cccc(Cc2cnc(NC(=O)C3=NCCN3)s2)c1	-5	-11	1	-2	2
O=C(Nc1cccc(/C=C/c2ccccn2)c1)c1ccc(-n2cncn2)c([N+](=O)[O-])c1	4	-8	2	44*	1
Cc1cc(C)cc(-n2c(SC(C)C(=O)NCc3ccc4c(c3)OCO4)nc3ccccc3c2=O)c1 (stereo unspecified)	64*	2	-1	/	/
Clc1ccc2nc(N3CCCCC3)sc2c1	/	66	16	/	/
C/C=C/c1cnc2c(c1)C(=O)N([C@H](C)CO)C[C@@H](C)[C@@H](CN(C)Cc1ccc(F)cc1)O2	15[16.7 µM]	/	/	-3	2[16.7 µM]
C[C@H]1CN([C@@H](C)CO)S(=O)(=O)c2ccc(C#CC3CC3)cc2O[C@@H]1CN(C)C(=O)c1cccnc1	1[16.7 µM]	/	/	7	-5[16.7 µM]
C[C@H]1CN([C@@H](C)CO)C(=O)c2cc(NC(=O)CCCN(C)C)ccc2O[C@H]1CN(C)Cc1ccc(-c2ccccc2)cc1	/	/	/	5	-4[16.7 µM]
CCc1ccc(NC(=O)Nc2ccon2)cc1	-46	59	17	44*	-3
COC(=O)/C(=C\Nc1ccc(Oc2ccccc2OC(C)C)nc1)NC(=O)c1ccccc1	-2[16.7 µM]	/	/	/	/
O=C(Nc1cccc(O)c1)c1cc(-c2ccccc2Cl)on1	-153	/	2	-8	/
O=C(C1CCOCC1)N1C[C@@H]2[C@H](c3ccccc31)[C@@H](CO)N2C(=O)Nc1ccccc1F	/	/	/	-1	21[16.7 µM]
SMILES	HIV Env fusion	MITF TRPM1 HTS	Wnt bcat act	esBAF inh	miR-122 sensor
O=C(Nc1nc(=O)c2ccccc2s1)c1ccccc1	-102	23	39*	/	8
Cc1ccc(S(=O)(=O)Nc2ccc3c(c2)C(=O)N([C@@H](C)CO)C[C@H](C)[C@H](CN(C)S(=O)(=O)c2cn(C)cn2)O3)cc1	3[16.7 µM]	/	/	0	-8[16.7 µM]
CCc1ccc(C(=O)Nc2ccc3nc(C)ccc3c2)cc1	-63	99*	10	39	1
Oc1ccc(/C=N/Nc2nccnc2Cl)cc1	-152	-4	47*	-4	-2
COc1cc(CNc2ccc3[nH]c(=O)[nH]c3c2)ccc1OCc1ccccc1C	-22	71	18	47*	/
c1c2c(cc3sc(N4CCOCC4)nc13)OCCO2	-131	-43	-10	-79	-3
CCCc1ccc(OCc2ccc(C(=O)N3CCN(c4ccccn4)CC3)o2)c(OC)c1	16	16	/	45*	-1
N#CCn1nnc(-c2ccc3c(c2)OCO3)n1	-32	/	6	8	-3
CCC1(c2ccc(F)cc2)NC(=O)N(CC(=O)Nc2ccc(-c3nc4ccc(C)cc4s3)cc2)C1=O (stereo unspecified)	-94	10	-2	/	271*
Cn1c(SCc2ccccc2)nnc1-c1ccc2c(c1)OCO2	/	11	-5	52*	6
O=C(c1csc(Nc2cccc3ccccc23)n1)N1CCCC1	-84	-29	1	5	1
Cc1nn(C(=O)c2cc3sccc3[nH]2)c(C)c1C	/	45	2	84*	12
COc1ccc(NC(=O)Cn2c(=O)oc3cc(S(=O)(=O)N4CCCC4)ccc32)c(OC)c1	-1	/	-2	-12	-5
COc1ccc(C(=O)Nc2ccc3c(c2)nc(CCNC(=O)c2ccco2)n3C)cc1	-1	37	16	48*	-2
Nc1ncc(Br)cc1S(=O)(=O)NCCC(=O)Nc1cccc(Cl)c1	59*	1	/	-1	49
Cc1ccnc(NC(=O)c2ccc(S(=O)(=O)N3CCCCCC3)cc2)c1	-49	84*	34*	/	/
O=C(c1ccccc1)N1C[C@H]2[C@@H](c3ccccc31)[C@H](CO)N2C(=O)Nc1ccccc1Cl	/	/	/	-3	21[16.7 µM]
C[C@@H]1CN([C@@H](C)CO)C(=O)Cc2cc(NC(=O)Cn3cnnn3)ccc2O[C@H]1CN(C)Cc1ccc(-c2ccccc2)cc1	/	/	/	-1	0[16.7 µM]
CNC[C@@H]1Oc2c(NC(=O)c3cc(C)nn3C)cccc2C(=O)N([C@H](C)CO)C[C@@H]1C	/	/	/	-3	-1[16.7 µM]
Cc1ccccc1S(=O)(=O)N[C@H]1CC[C@@H](CCn2cc(-c3ccc(F)cc3)nn2)O[C@@H]1CO	11[16.7 µM]	/	/	-8	18[16.7 µM]
O=C(c1ccccc1)N1C[C@@H]2[C@H](c3ccccc31)[C@@H](CO)N2S(=O)(=O)c1ccccc1	/	/	/	-6	12[16.7 µM]
CCOC(=O)c1sc(NC(=O)c2cccs2)nc1C	/	29	22	20	-6
Cc1ccc2nc3n(c(=O)c2c1)CCCCC3	-5	44	18	31	1
CNC[C@@H]1Oc2cc(C#Cc3ccc(OC)cc3)ccc2S(=O)(=O)N([C@@H](C)CO)C[C@H]1C	-52[16.7 µM]	/	/	-3	-5[16.7 µM]
COc1ccc(C2CC(c3cccs3)=NN2C(=O)CCl)cc1OC (stereo unspecified)	62*	-83	-3	20	-3
COc1ccc2c3c([nH]c2c1)[C@@H](CO)N(Cc1cccnc1)CC31CN(C(=O)c2cccnc2)C1	-28[16.7 µM]	/	/	/	/
CN1CCCN(C(=O)CNC(=O)c2ccccc2F)CC1	/	19	1	0	/
Cc1nc2c(ccc3nc(NC(=O)C4CC4)sc32)s1	?	-20	5	68*	7
